“And” between values parts separate entries of the source, which are not always exact repeats. Equal values may be shown once. The source made the active and inactive calls.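 The calls were made as follows, unless noted: active = z-score of at least 1.8 in each of two replicates, scored against plate mean and spread of sample wells; inactive = the rest.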
Assay: galactose survival enhancers in mitochondrial complex I cybrids – cell-based, galactose medium, ATP luminescence, primary screen (AID 1645843);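 also: positive z means more ATP and so rescue of galactose-driven cybrid death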
Details: complex I mutant cybrid cells, 72 h, stronger effect = higher value

Structure (SMILES)	z-score
O=C(O)C1=CCCNC1	0.54 (inactive) and -0.25 (inactive)
CN[C@H](CC(C)C)C(=O)N[C@H]1C(=O)N[C@@H](CC(N)=O)C(=O)N[C@H]2C(=O)N[C@H]3C(=O)N[C@H](C(=O)N[C@H](C(=O)O)c4cc(O)cc(O)c4-c4cc3ccc4O)[C@H](O)c3ccc(c(Cl)c3)Oc3cc2cc(c3O[C@@H]2O[C@H](CO)[C@@H](O)[C@H](O)[C@H]2O[C@H]2C[C@](C)(N)[C@H](O)[C@H](C)O2)Oc2ccc(cc2Cl)[C@H]1O	0.26 (inactive)
CC[C@@]1(O)C[C@H](O[C@H]2C[C@H](N(C)C)[C@H](O[C@H]3C[C@H](O)[C@H](O[C@H]4CCC(=O)[C@H](C)O4)[C@H](C)O3)[C@H](C)O2)c2c(cc3c(c2O)C(=O)c2c(O)cccc2C3=O)[C@H]1C(=O)OC	-1.88 (inactive)
CCC[C@@H]1C[C@@H](C(=O)N[C@@H]([C@H]2O[C@H](SC)[C@H](O)[C@@H](O)[C@H]2O)[C@H](C)Cl)N(C)C1	-0.225 (inactive) and 0.615 (inactive)
COc1cccc(OC)c1OCCNCC1COc2ccccc2O1 (centres undefined)	-0.59 (inactive) and -0.815 (inactive)
O=C(O)c1cc(=O)c2ccc(Cl)cc2[nH]1	-0.2 (inactive)
COc1cc2c(c(OC)c1OC)-c1ccc(OC)c(=O)cc1C(NC(C)=O)CC2 (centres undefined)	-0.44 (inactive)
CC(C)C[C@H]1C(=O)N2CCC[C@H]2[C@]2(O)O[C@](NC(=O)[C@@H]3C=C4c5cccc6[nH]c(Br)c(c56)C[C@H]4N(C)C3)(C(C)C)C(=O)N12	-1.32 (inactive) and -1.22 (inactive)
O=C(/C=C/c1ccc(O)c(O)c1)O[C@H](Cc1ccc(O)c(O)c1)C(=O)O	0.02 (inactive)
O=C(O)C1=CCNCC1	0.645 (inactive) and -0.22 (inactive)
CC(=O)[C@H]1CC[C@H]2[C@@H]3CCC4=CC(=O)CC[C@]4(C)[C@H]3CC[C@]12C	-0.485 (inactive) and -1.04 (inactive)
O=C(O)Cc1nn(Cc2ccc(Br)cc2F)c(=O)c2ccccc12	0.945 (inactive)
CCC[C@@H]1C[C@@H](C(=O)N[C@@H]([C@H]2O[C@H](SC)[C@H](O)[C@@H](O)[C@H]2O)[C@@H](C)O)N(C)C1	-0.14 (inactive)
CCCn1c(=O)c2[nH]c(C3CCCC3)nc2n(CCC)c1=O	1.02 (inactive) and 0.16 (inactive)
N=c1ccn2c(n1)O[C@H]1[C@H](O)[C@@H](CO)O[C@H]12	-1.8 (inactive)
COc1cc(NS(C)(=O)=O)ccc1Nc1c2ccccc2nc2ccccc12	-1.31 (inactive)
C=C1C(=O)O[C@H]2[C@H]1CC/C(C)=C/CC[C@@]1(C)O[C@@H]21	1.27 (inactive)
O=C(O)c1cc(=O)c2ccccc2[nH]1	0.335 (inactive) and 0.005 (inactive)
O=C(O)c1c2ccccc2cc2ccccc12	0.475 (inactive)

Assay: growth inhibition, single agent or in combination, cell-based, chromothripsis tumors, cisplatin or BGB combos (AID 1671449; in the data active = inhibition above about 80%;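 also: cells exposed for 96 hours; 0% = vehicle DMSO and 100% = killing by high DMSO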)
Details: LFS_MB_P medulloblastoma cells, at 0.5 µM, stronger effect = higher value

Structure (SMILES)	inhibition
COc1cc([C@@H]2c3cc4c(cc3[C@@H](O[C@@H]3O[C@@H]5CO[C@@H](c6cccs6)O[C@H]5[C@H](O)[C@H]3O)[C@H]3COC(=O)[C@H]23)OCO4)cc(OC)c1O	-18.8% (inactive) and -25.9% (inactive)
N=c1ccn2c(n1)O[C@H]1[C@H](O)[C@@H](CO)O[C@H]12	-28.5% (inactive)
COc1cc(NS(C)(=O)=O)ccc1Nc1c2ccccc2nc2ccccc12	66.6% (inactive) and -15.7% (inactive)

Same assay, conditions: LFS_MB_P medulloblastoma cells, measured here: combination with BGB IC20, at 0.005 µM

Structure (SMILES)	inhibition
COc1cc([C@@H]2c3cc4c(cc3[C@@H](O[C@@H]3O[C@@H]5CO[C@@H](c6cccs6)O[C@H]5[C@H](O)[C@H]3O)[C@H]3COC(=O)[C@H]23)OCO4)cc(OC)c1O	-25.8% and -10.9%
N=c1ccn2c(n1)O[C@H]1[C@H](O)[C@@H](CO)O[C@H]12	-22.6%
COc1cc(NS(C)(=O)=O)ccc1Nc1c2ccccc2nc2ccccc12	-8.73% and -9.94%

Same assay, conditions: LFS_MB_P medulloblastoma cells, measured here: combination with BGB IC40, at 0.005 µM

Structure (SMILES)	inhibition
COc1cc([C@@H]2c3cc4c(cc3[C@@H](O[C@@H]3O[C@@H]5CO[C@@H](c6cccs6)O[C@H]5[C@H](O)[C@H]3O)[C@H]3COC(=O)[C@H]23)OCO4)cc(OC)c1O	-33.2% and -18.4%
N=c1ccn2c(n1)O[C@H]1[C@H](O)[C@@H](CO)O[C@H]12	-23.7%
COc1cc(NS(C)(=O)=O)ccc1Nc1c2ccccc2nc2ccccc12	-5.2% and -25.6%

Same assay, conditions: LFS_MB_P medulloblastoma cells, measured here: combination with BGB IC40, at 0.05 µM

Structure (SMILES)	inhibition
COc1cc([C@@H]2c3cc4c(cc3[C@@H](O[C@@H]3O[C@@H]5CO[C@@H](c6cccs6)O[C@H]5[C@H](O)[C@H]3O)[C@H]3COC(=O)[C@H]23)OCO4)cc(OC)c1O	-33.7% and -25%
N=c1ccn2c(n1)O[C@H]1[C@H](O)[C@@H](CO)O[C@H]12	-32.2%
COc1cc(NS(C)(=O)=O)ccc1Nc1c2ccccc2nc2ccccc12	-1.49% and -18.2%

Same assay, conditions: LFS_MB_P medulloblastoma cells, measured here: combination with cisplatin, at 0.5 µM, stronger effect = higher value

Structure (SMILES)	inhibition
COc1cc([C@@H]2c3cc4c(cc3[C@@H](O[C@@H]3O[C@@H]5CO[C@@H](c6cccs6)O[C@H]5[C@H](O)[C@H]3O)[C@H]3COC(=O)[C@H]23)OCO4)cc(OC)c1O	-32.6% and -15.4%
N=c1ccn2c(n1)O[C@H]1[C@H](O)[C@@H](CO)O[C@H]12	-58.3%
COc1cc(NS(C)(=O)=O)ccc1Nc1c2ccccc2nc2ccccc12	79.4% and -1.04%
